Experiments:
Assay in all cases: CellTox Green cytotoxicity fluorescence relative to DMSO vehicle (fold of vehicle RFU); higher = more cell death (loss of membrane integrity), active = 2 or more
[1] = tested on: CMK
Method in brief: (§1)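 Single compounds from the Selleckchem apoptosis library were applied at final 0.01, 0.1 and 1 µM (0.1% DMSO vehicle) to MV4-11, CMK and Kasumi-1 cells seeded at 4.0 × 10^4 cells per well with CellTox Green reagent. After incubation at 37 °C, 5% CO2, fluorescence was read at 24, 48 and 72 h. Cytotoxicity, meaning loss of membrane integrity, is shown as fold of the DMSO vehicle signal.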

[2] = tested on: Kasumi-1
Method in brief: as §1

[3] = tested on: MV4-11
Method in brief: as §1

Measured: CellTox Green cytotoxicity fluorescence

CN(C)CCCCC(=O)Nc1ccc(NC(=S)NC(=O)c2ccc(C(C)(C)C)cc2)cc1 [Tenovin-6]
inactive: [1]; 0.01 µM, 24 h 0.978 | [1]; 0.01 µM, 48 h 0.97 | [1]; 0.01 µM, 72 h 0.94 | [1]; 0.1 µM, 24 h 1 | [1]; 0.1 µM, 48 h 0.991 | [1]; 0.1 µM, 72 h 0.973 | [1]; 1 µM, 24 h 1.01 | [1]; 1 µM, 48 h 1.03 | [1]; 1 µM, 72 h 0.875 | [2]; 0.01 µM, 24 h 0.99 | [2]; 0.01 µM, 48 h 0.965 | [2]; 0.01 µM, 72 h 0.966 | [2]; 0.1 µM, 24 h 0.947 | [2]; 0.1 µM, 48 h 0.912 | [2]; 0.1 µM, 72 h 0.879 | [2]; 1 µM, 24 h 0.958 | [2]; 1 µM, 48 h 1 | [2]; 1 µM, 72 h 1.01 | [3]; 0.01 µM, 24 h 1 | [3]; 0.01 µM, 48 h 0.993 | [3]; 0.01 µM, 72 h 0.989 | [3]; 0.1 µM, 24 h 0.986 | [3]; 0.1 µM, 48 h 0.964 | [3]; 0.1 µM, 72 h 0.952 | [3]; 1 µM, 24 h 1.02 | [3]; 1 µM, 48 h 1.02 | [3]; 1 µM, 72 h 1.05

CNC(=O)c1ccc(Nc2ncc(C(F)(F)F)c(NCc3nccnc3N(C)S(C)(=O)=O)n2)cc1 [Defactinib]
inactive: [1]; 0.01 µM, 24 h 0.942 | [1]; 0.01 µM, 48 h 0.942 | [1]; 0.01 µM, 72 h 0.941 | [1]; 0.1 µM, 24 h 0.923 | [1]; 0.1 µM, 48 h 0.931 | [1]; 0.1 µM, 72 h 0.915 | [1]; 1 µM, 24 h 0.945 | [1]; 1 µM, 48 h 1.01 | [1]; 1 µM, 72 h 0.889 | [2]; 0.01 µM, 24 h 0.961 | [2]; 0.01 µM, 48 h 0.964 | [2]; 0.01 µM, 72 h 0.942 | [2]; 0.1 µM, 24 h 0.955 | [2]; 0.1 µM, 48 h 0.958 | [2]; 0.1 µM, 72 h 0.956 | [2]; 1 µM, 24 h 0.931 | [2]; 1 µM, 48 h 0.985 | [2]; 1 µM, 72 h 0.991 | [3]; 0.01 µM, 24 h 0.944 | [3]; 0.01 µM, 48 h 0.943 | [3]; 0.01 µM, 72 h 0.952 | [3]; 0.1 µM, 24 h 0.955 | [3]; 0.1 µM, 48 h 0.991 | [3]; 0.1 µM, 72 h 1.01 | [3]; 1 µM, 24 h 1 | [3]; 1 µM, 48 h 1.12 | [3]; 1 µM, 72 h 1.29

Nc1cccc2c1C(=O)N(C1CCC(=O)NC1=O)C2=O (stereo not given) [Pomalidomide]
inactive: [1]; 0.01 µM, 24 h 1 | [1]; 0.01 µM, 48 h 0.988 | [1]; 0.01 µM, 72 h 0.953 | [1]; 0.1 µM, 24 h 1.01 | [1]; 0.1 µM, 48 h 1.01 | [1]; 0.1 µM, 72 h 0.952 | [1]; 1 µM, 24 h 1.03 | [1]; 1 µM, 48 h 1.04 | [1]; 1 µM, 72 h 0.984 | [2]; 0.01 µM, 24 h 0.992 | [2]; 0.01 µM, 48 h 0.996 | [2]; 0.01 µM, 72 h 0.983 | [2]; 0.1 µM, 24 h 1.01 | [2]; 0.1 µM, 48 h 0.998 | [2]; 0.1 µM, 72 h 0.985 | [2]; 1 µM, 24 h 1.01 | [2]; 1 µM, 48 h 1.02 | [2]; 1 µM, 72 h 1 | [3]; 0.01 µM, 24 h 0.981 | [3]; 0.01 µM, 48 h 0.995 | [3]; 0.01 µM, 72 h 0.992 | [3]; 0.1 µM, 24 h 1.04 | [3]; 0.1 µM, 48 h 1.01 | [3]; 0.1 µM, 72 h 0.983 | [3]; 1 µM, 24 h 1.01 | [3]; 1 µM, 48 h 0.968 | [3]; 1 µM, 72 h 0.96

CC(C)(C)C[C@@H]1N[C@@H](C(=O)N[C@H]2CC[C@H](O)CC2)[C@H](c2cccc(Cl)c2F)[C@]12C(=O)Nc1cc(Cl)ccc12
inactive: [1]; 0.01 µM, 24 h 0.996 | [1]; 0.01 µM, 48 h 1.03 | [1]; 0.01 µM, 72 h 1.05 | [1]; 0.1 µM, 24 h 0.963 | [1]; 0.1 µM, 48 h 0.971 | [1]; 0.1 µM, 72 h 0.947 | [1]; 1 µM, 24 h 1.02 | [1]; 1 µM, 48 h 1.04 | [1]; 1 µM, 72 h 1.01 | [2]; 0.01 µM, 24 h 1 | [2]; 0.01 µM, 48 h 0.996 | [2]; 0.01 µM, 72 h 1.03 | [2]; 0.1 µM, 24 h 0.991 | [2]; 0.1 µM, 48 h 0.994 | [2]; 0.1 µM, 72 h 1 | [2]; 1 µM, 24 h 0.906 | [2]; 1 µM, 48 h 1.02 | [2]; 1 µM, 72 h 1.04 | [3]; 0.01 µM, 24 h 1.04 | [3]; 0.01 µM, 48 h 1.03 | [3]; 0.01 µM, 72 h 1.05 | [3]; 0.1 µM, 24 h 0.993 | [3]; 0.1 µM, 48 h 1.11 | [3]; 0.1 µM, 72 h 1.22 | [3]; 1 µM, 24 h 1.26
active: [3]; 1 µM, 48 h 2.25 | [3]; 1 µM, 72 h 2.49

CN1CCN(CCCNc2ncc(Cl)c(-c3cc4c(C(=O)NC5CC5)cccc4s3)n2)CC1
inactive: [1]; 0.01 µM, 24 h 0.99 | [1]; 0.01 µM, 48 h 0.985 | [1]; 0.01 µM, 72 h 0.953 | [1]; 0.1 µM, 24 h 0.97 | [1]; 0.1 µM, 48 h 0.978 | [1]; 0.1 µM, 72 h 0.95 | [1]; 1 µM, 24 h 0.956 | [1]; 1 µM, 48 h 0.993 | [1]; 1 µM, 72 h 1 | [2]; 0.01 µM, 24 h 0.943 | [2]; 0.01 µM, 48 h 0.931 | [2]; 0.01 µM, 72 h 0.891 | [2]; 0.1 µM, 24 h 0.958 | [2]; 0.1 µM, 48 h 0.947 | [2]; 0.1 µM, 72 h 0.949 | [2]; 1 µM, 24 h 0.953 | [2]; 1 µM, 48 h 1.03 | [2]; 1 µM, 72 h 1.01 | [3]; 0.01 µM, 24 h 0.979 | [3]; 0.01 µM, 48 h 0.976 | [3]; 0.01 µM, 72 h 0.987 | [3]; 0.1 µM, 24 h 0.956 | [3]; 0.1 µM, 48 h 0.966 | [3]; 0.1 µM, 72 h 0.965 | [3]; 1 µM, 24 h 0.903 | [3]; 1 µM, 48 h 0.93 | [3]; 1 µM, 72 h 0.926
